Assay outcomes: PubChem, National Center for Advancing Translational Sciences (NCATS)
In the library only some 0.49% were active in any assay of this set; here they are far more common.
TCR act: Activators of T cell receptors: qHTS campaign | AID 504894, 2011 | 330,000 tested, under 10 active | Potency, µM (titrated, usually from 9.22 µM), without a hit: top-dose activation of IL-2 secretion, usual class: activators | primary human leukocytes, anti-CD3, IL-2 HTRF, 48 h; note: % of control where 0% means no effect
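48 hr co-incubation of compounds, a-CD3 beads and primary human leukocytes; IL-2 quantified homogeneously by HTRF with anti-IL-2 K and d2 conjugates.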
Tb PFK inh-1: qHTS Assay to Find Inhibitors of T. brucei phosphofructokinase | ATP-dependent 6-phosphofructokinase (Trypanosoma brucei brucei), O15648 | Potency, µM (series often up to 57.5 µM), inactives show top-dose activity, negative = inhibition, usual class: inhibitors | T. brucei PFK, ADP-Glo luminescence | 330,000 tested, 0.17% active;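 note: potency is the fitted concentration of half-maximal effect; 0% = uninhibited 1x PFK enzyme wells and -100% = no-enzyme wells; nearly all actives have a fitted effect of over 60% in size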
Target sequence (O15648 whole entry, looked up): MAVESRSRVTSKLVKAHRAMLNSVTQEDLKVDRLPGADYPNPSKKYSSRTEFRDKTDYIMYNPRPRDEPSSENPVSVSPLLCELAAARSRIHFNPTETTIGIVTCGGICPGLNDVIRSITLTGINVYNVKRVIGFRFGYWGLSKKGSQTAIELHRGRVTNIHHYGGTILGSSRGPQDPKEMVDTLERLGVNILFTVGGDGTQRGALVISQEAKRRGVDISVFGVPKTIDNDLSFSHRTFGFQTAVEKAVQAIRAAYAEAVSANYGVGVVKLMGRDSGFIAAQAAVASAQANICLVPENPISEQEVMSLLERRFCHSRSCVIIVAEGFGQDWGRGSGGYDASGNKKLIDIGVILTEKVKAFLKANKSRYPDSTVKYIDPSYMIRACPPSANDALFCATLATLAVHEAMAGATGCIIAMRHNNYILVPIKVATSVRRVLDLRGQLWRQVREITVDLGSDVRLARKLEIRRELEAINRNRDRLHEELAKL
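1.25 nM PFK with 0.5 mM F6P and 0.1 mM ATP in 0.1 M TEA pH 8.0, 5 mM MgCl2, incubated 45 min at room temperature; ADP measured by ADP-Glo luminescence; compounds titrated up to 57 uM.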
CCT chaperon mod: High-Throughput Screening for Modulators of Cytosolic Chaperonin Activity | purified chaperonin ATPase assay, HTRF ADP detection, 30 min | activity change, % (concentration not given with the values), hits read low | 360,000 tested, 0.3% active; in the data active = activity change below about -30%; note: % is set by controls: 0 for no effect and ±100 for the full control effect
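TRiC at 40 or 20 nM final (batch-dependent) in 30 mM Tris pH 7.4, 100 mM KCl, 5 mM MgCl2, 1 mM DTT, with compound at single 76 uM and 10 uM ATP, 30 min at 37 deg C. ADP detected by HTRF Transcreener, 665/615 ratio.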
BCR signal inh: qHTS Assay to Find Inhibitors of Chronic Active B-Cell Receptor Signaling; ABC-DLBCL IkBa-CBG/CBR reporter, luminescence ratio, 4 h; Potency, µM (doses to about 46.1 µM), inactives show at the highest dose activity change, negative = inhibition, actives largely listed as inhibitors; 340,000 tested, 0.05% active; AID 493014, 2011; active = well fitted inhibition curve with a large enough effect in the signal ratio, with a control signal flat, not every such curve was filed as active; inconclusive = small, poorly fitted or top-dose-only effect, or effect the other way, or a change in a side signal; the % refers to the signal ratio;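 note: potency is the fitted concentration of half-maximal effect; plate controls were basal doxycycline-induced cells for no effect and cells given 10 µM MG132 for full effect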
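TMD8 human ABC-DLBCL cells with doxycycline-inducible IκBα–green luciferase fusion and unfused red luciferase, in 0.5% FBS medium; compounds up to 46 uM, 4 h at 37C. Green/red luminescence ratio, filter-overlap corrected, fitted to concentration-response curves.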
S-ASM inh: Inhibitors of Secretory Acid Sphingomyelinase (S-ASM): qHTS. Potency, µM (titrated, usually from 57.5 µM), inactives show at the highest dose activity change, negative = inhibition, usual class: inhibitors. AID 504937, 2011. placental ASM, HMU-PC fluorogenic substrate, 60 min. 340,000 tested, 0.006% active. Sphingomyelin phosphodiesterase (Homo sapiens), P17405; note: potency is the fitted concentration of half-maximal effect
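qHTS format. ASM enzyme prepared from human placenta hydrolyses the fluorogenic substrate HMU-PC0 (9 uM final) over 60 min at 37 °C after a 10 min compound preincubation.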
Tb PFK KinaseGlo: Tb PFK orthogonal confirmatory assay using ATP depletion (Kinase-Glo Plus) as an alternative measure of Tb PFK activity: Hit Validation. Tb PFK enzyme, ATP depletion, Kinase-Glo Plus luminescence. Potency, µM (highest dose often 57.5 µM), without a hit: at the top dose inhibition. 1,100 tested, 47% active. shares compounds with Tb PFK inh-1; calls by dose curve; note: potency is the fitted concentration of half-maximal effect; nearly all actives have a fitted effect of over 60% in size
Tb PFK inh-2: Inhibitors of T. brucei phosphofructokinase: Hit Validation; shares compounds with Tb PFK inh-1; purified T. brucei PFK, ADP-Glo luminescence, 45 min; Potency, µM (series often up to 57.5 µM), for inactives: at the top dose activity change, negative = inhibition, usual class: inhibitors; 1,100 tested, 41% active;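 note: potency is the fitted concentration of half-maximal effect; plate controls were full PFK enzyme control for no effect and no enzyme control for full effect; nearly all actives have a fitted effect of over 60% in size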
An asterisk follows results filed as active; ? = inconclusive; . = no result given; [ ] = dose if it differs, or a comment. Unless noted, calls come from the whole dose curve; as a rule, active = well fitted curve in the direction sought with a large enough effect; inconclusive = small, poorly fitted or top-dose-only effect, or another doubt; inactive = no such curve, though single readings can be large; an effect the other way counts as inactive or inconclusive.

SMILES	TCR act	Tb PFK inh-1	CCT chaperon mod	BCR signal inh	S-ASM inh	Tb PFK KinaseGlo	Tb PFK inh-2
Cc1cc(=O)[nH]c(Nc2ccc(Cl)cc2)n1	7.2%	21.3µM*	-3.1	1.4%	-0.2%	8.49µM*	19µM*
Cc1c(Cl)sn(-c2ccc(Cl)cc2)c1=O	6.5%	6.75µM*	-19.2	?	0.6%	3.01µM*	5.36µM*
Cc1cccc(NC(=O)Cn2nc([N+](=O)[O-])c(Br)c2C)n1	0.3%	16.9µM*	-1.2	-2.8%	4.2%	12µM*	21.3µM*
CCN(CC)S(=O)(=O)c1cc([N+](=O)[O-])ccc1NNC(=O)Nc1ccc(Cl)c(Cl)c1	2.3%	?	-12.8	?	-15.3%	14.7%	-5.8%
O=C(OCc1ccco1)c1ccc(S(=O)(=O)N2CCCCC2)cc1	0.0%	23.9µM*	-0.2	?	-6.6%	?	?
Nc1cc(N)cc(C(=O)Nc2ccc3c(c2)C(=O)NC3=O)c1	-8.4%	?	0.7	1.5%	14.5%	?	?
O=C(N/N=C/c1c[nH]c2ccccc12)c1ccn(Cc2ccc(Cl)cc2)n1	-1.6%	-12.9%	-0.6	?	-13.3%	.	.
COc1ccc(OC)c(/C=N/OC(=O)Nc2ccc(Cl)cc2)c1	5.8%	-1.8%	-4.2	?	-1.1%	.	.
O=C(O)CCCNc1ccc(S(=O)(=O)Nc2ccccc2C(=O)O)cc1C(=O)O	-1.8%	?	-3.7	9.9%	7.9%	-25.7%	?
O=C(Cc1c(-c2ccccc2)nc2ccc(Br)cn12)N1CCCC1	.	.	-1.9	.	.	.	.
Cc1nnc(NC(=O)c2cccn(Cc3ccccc3)c2=O)s1	.	.	.	-0.7%	.	.	.
CC(NC(C)(C)C)C(=O)c1cccc(Cl)c1 (stereo not drawn)	-1.3%	-10.4%	0.3	-10.7%	5.4%	.	.
O=S(=O)(Nc1ccccc1F)c1cccc(NC(=S)NCCN2CCOCC2)c1	-0.4%	7.57µM*	-0.1	-9.0%	4.0%	2.39µM*	3.79µM*
COc1ccc(CNc2nc(Cl)c(C#N)s2)cc1	4.7%	12µM*	-0.1	2.4%	-1.6%	7.57µM*	13.5µM*
CC1=NN(CCC#N)C(=O)/C1=C/c1ccc(N(C)C)cc1	3.8%	21.3µM*	-6.4	0.6%	-4.9%	10.7µM*	26.9µM*
CC1(C)CC(=O)CC(C)(C)N1O	.	.	-1.0	.	.	.	.
CC(C)NC(C)C(=O)c1ccc2ccccc2c1 (stereo not drawn)	0.9%	-4.6%	1.5	20.9%	1.0%	.	.
CCNc1nc(NCC)n2c(SCC(=O)Nc3ccc(CC)cc3)nnc2n1	.	21.3µM*	-1.8	?	5.7%	16.9µM*	16.9µM*
CCCCNC(=O)Nc1nc2ccc(CC)cc2s1	-1.9%	2.6%	-3.3	?	5.3%	.	.
CS(=O)(=O)Nc1ccccc1C(=O)OCC(=O)N1CCC(c2ccccc2)=N1	7.2%	?	0.9	?	-0.6%	?	?
O=C(NNc1ccc([N+](=O)[O-])cc1)Nc1ccccc1	-6.1%	?	-1.3	1.0%	-8.5%	19µM*	?
O=c1cc(-c2ccc(O)c(O)c2)oc2cc(O)cc(O)c12	-4.3%	?	-0.6	?	-9.1%	-26.7%	?
O=C(NCCS(=O)(=O)N1CCN(c2cccc(Cl)c2)CC1)c1ccc2c(c1)OCO2	-1.6%	?	-3.9	-2.9%	-5.0%	21.3µM*	?
COC(=O)NCc1ccc(Cl)c(Cl)c1	-0.1%	21.3µM*	-4.1	-4.5%	2.3%	10.7µM*	30.1µM*
COc1ccc2nc(NC(=O)CCNS(=O)(=O)c3ccc4c(c3)oc(=O)n4C)sc2c1	8.5%	2.6%	-0.3	?	-7.7%	.	.
SMILES	TCR act	Tb PFK inh-1	CCT chaperon mod	BCR signal inh	S-ASM inh	Tb PFK KinaseGlo	Tb PFK inh-2
CC(C)CN1Cc2cc(-c3cccc(F)c3)ccc2-n2nncc2C1	.	.	0.6	.	.	.	.
O=C(NCc1ccc(Cl)c(Cl)c1)c1ccc2c(c1)OCO2	-5.5%	23.9µM*	-0.7	-9.5%	1.2%	7.57µM*	8.49µM*
CCOc1ccccc1CN1CCCC(C(=O)Nc2cccc(-n3cccn3)c2)C1 (stereo not drawn)	-11.9%	-0.4%	-1.1	?	1.8%	.	.
O=C(NCCc1ccc(F)cc1)Nc1ccc([N+](=O)[O-])cc1	11.2%	?	0.4	7.0%	-3.1%	?	?
O=C(COC(=O)c1ccccc1OC(F)F)Nc1ccc2[nH]c(=O)[nH]c2c1	-0.4%	?	-2.1	?	2.1%	?	?
Cc1ccc(-c2cc(C(=O)N/N=C/C(Br)=C/c3ccccc3)n[nH]2)o1	-7.8%	?	-0.1	?	-27.9%	-19.9%	?
COc1cc(O)c2c(=O)c3c(O)ccc(O)c3oc2c1	3.2%	?	-1.9	?	-4.0%	?	?
CN(c1ccc(O)cc1)c1ccc([N+](=O)[O-])c2nonc12	.	.	-0.4	.	.	.	.
CC(=O)c1ccc(NC(=S)Nc2ccc(Br)c(Cl)c2)cc1	2.8%	12µM*	-1.8	?	-7.0%	30.1µM*	?
Cc1ccc(C(=O)N2CC2C)cc1 (stereo not drawn)	-4.8%	.	-0.7	.	0.9%	.	.
CC(C)(C)CC(=O)Nc1cc(S(=O)(=O)N2CCOCC2)ccc1N1CCCC1	-11.0%	?	-2.9	15.0%	2.4%	-32.0%	?
O=C(NCc1ccc2c(c1)OCO2)c1nc(S(=O)(=O)Cc2ccccc2)ncc1Cl	0.1%	-3.6%	-1.0	?	-1.0%	.	.
CCCCCNc1c(C(=O)OCC)c(=O)[nH]c2ccccc12	-2.7%	5.4%	0.1	?	-2.7%	.	.
CNc1cc(CSC)nc(SCc2ccc(Cl)c(Cl)c2)n1	0.5%	21.3µM*	0.9	15.2%	-13.6%	5.36µM*	8.49µM*
O=C(O)C1OC(Oc2cc3oc(-c4ccccc4)cc(=O)c3c(O)c2O)C(O)C(O)C1O (stereo not drawn)	6.0%	6.75µM*	0.1	?	-6.9%	?	9.53µM*
Cc1cc(C)n2nc3nc(N4CCCCC4)nc(-c4ccco4)c3c2n1	6.2%	?	-3.1	-1.4%	103.2%	8.6%	-1.7%
O=C(CN1CCCCC1)c1ccc2c(c1)OCO2	0.3%	1.3%	0.3	-5.8%	-3.3%	.	.
